PubChem BioAssay (NCATS)
Inconclusive results are not listed. Calls of active or inactive are those of the source. Unless noted, the call rests on the fitted dose curve.

Tests used:
[1] = biological target: Cytochrome P450 1A2 (Homo sapiens) (UniProt P05177); assay: p450-cyp1a2 (AID 410)
Method in brief: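 O-Demethylation of luciferin 6' methyl ether by human CYP1A2 is monitored as luciferase luminescence. Substrate sits at Km (100uM); enzyme is 20nM. Values are scaled to 57 uM furafylline as maximal inhibition.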

[2] = biological target: Mitogen-activated protein kinase 10 (Mus musculus) (UniProt Q61831); assay: JNK3 AlphaScreen Assay (AID 530; active means well fitted curve in either direction with a large enough effect, not every such curve was filed as active;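 further: kinase came from lysate of stimulated human HepG2 cells; signal reports phosphorylation of biotinylated GST-cJun 1-79 at Ser73 with 10 µM ATP; series mostly up to about 57 µM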)
Method in brief: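 Phosphorylation of biotinylated GST-cJun(1-79) at Ser73 is measured by AlphaScreen proximity luminescence. Enzyme is JNK3 in HepG2 lysates activated with interleukin-1beta and tumor necrosis factor alpha; ATP is 10 uM final.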

[3] = biological target: 3',5'-cyclic-AMP phosphodiesterase 4B (Homo sapiens) (UniProt Q07343); assay: qHTS Assay for Inhibitors of PDE-IV (AID 607; active means well fitted activation curve with a large enough effect in the main read-out, with a control signal flat, not every such curve was filed as active)
3',5'-cyclic-AMP phosphodiesterase 4B (Homo sapiens), sequence (Q07343 whole entry, looked up): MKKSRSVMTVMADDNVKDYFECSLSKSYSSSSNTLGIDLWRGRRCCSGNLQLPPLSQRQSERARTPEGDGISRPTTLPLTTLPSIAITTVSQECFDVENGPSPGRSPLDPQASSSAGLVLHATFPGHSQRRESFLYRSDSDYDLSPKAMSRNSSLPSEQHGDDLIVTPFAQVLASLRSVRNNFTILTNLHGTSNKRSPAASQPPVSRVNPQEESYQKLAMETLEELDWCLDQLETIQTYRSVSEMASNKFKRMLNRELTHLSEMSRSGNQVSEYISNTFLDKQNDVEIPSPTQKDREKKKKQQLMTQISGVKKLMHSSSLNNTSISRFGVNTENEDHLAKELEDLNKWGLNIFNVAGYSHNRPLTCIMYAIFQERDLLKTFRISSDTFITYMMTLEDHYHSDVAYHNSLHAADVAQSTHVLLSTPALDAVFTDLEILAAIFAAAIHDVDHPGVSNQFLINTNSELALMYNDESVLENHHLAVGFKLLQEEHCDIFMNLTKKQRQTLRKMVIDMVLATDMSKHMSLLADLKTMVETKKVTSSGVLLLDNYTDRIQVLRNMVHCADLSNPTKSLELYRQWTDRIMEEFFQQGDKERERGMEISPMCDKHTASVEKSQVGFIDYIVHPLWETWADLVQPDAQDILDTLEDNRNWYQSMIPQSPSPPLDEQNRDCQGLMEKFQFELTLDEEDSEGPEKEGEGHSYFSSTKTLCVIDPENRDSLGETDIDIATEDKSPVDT
Method in brief: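 Live HEK293 cells with a modified cyclic nucleotide-gated (CNG) channel report intracellular cAMP via membrane-potential dye fluorescence (ex 535/em 590 nm). Endogenous PDE-IV was targeted. Compounds were tested at up to 22.9 uM final; RO 20-1724 100 uM served as control.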

Measured: Potency

Cytochrome P450 1A2 (Homo sapiens), sequence (P05177 whole entry, looked up): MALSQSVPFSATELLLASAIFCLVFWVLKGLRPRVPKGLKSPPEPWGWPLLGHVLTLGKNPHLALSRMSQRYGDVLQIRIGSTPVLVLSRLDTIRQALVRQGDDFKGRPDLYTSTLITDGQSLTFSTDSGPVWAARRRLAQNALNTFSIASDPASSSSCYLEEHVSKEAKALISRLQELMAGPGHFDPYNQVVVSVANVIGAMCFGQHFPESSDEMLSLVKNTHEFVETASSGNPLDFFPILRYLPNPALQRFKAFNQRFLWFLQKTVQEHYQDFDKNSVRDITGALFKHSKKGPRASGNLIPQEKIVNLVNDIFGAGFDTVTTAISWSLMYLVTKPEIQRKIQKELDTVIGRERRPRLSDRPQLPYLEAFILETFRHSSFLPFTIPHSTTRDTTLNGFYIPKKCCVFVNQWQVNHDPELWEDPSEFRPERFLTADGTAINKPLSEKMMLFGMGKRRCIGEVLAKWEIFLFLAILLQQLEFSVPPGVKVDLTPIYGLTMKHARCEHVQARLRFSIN

CC(=O)N1CC2(CC2)CC1c1ccccc1 (stereo not drawn)
inactive: all assays above
